Experimental findings from ChEMBL document CHEMBL2218924, “A broad activity screen in support of a chemogenomic map for kinase signalling research and drug discovery” (Biochem J, 2013) are described below.

Molecules are shown by their SMILES.

The target of assay [1] is Mitogen-activated protein kinase 10 (Homo sapiens) (UniProt P53779). Conditions: at 10 µM.
Assay [2] has as its target Vascular endothelial growth factor receptor 2 (Homo sapiens) (UniProt P35968). As to conditions: at 1 µM.
Assay [3] has the same target. As to conditions: at 10 µM.
Assay [4] addresses LIM domain kinase 1 (Homo sapiens) (UniProt P53667). Conditions: at 1 µM.
Assay [5] shares this target. As to conditions: at 10 µM.
Assay [6] deals with T1, Serine/threonine-protein kinase STK11 (Homo sapiens) (UniProt Q15831).
T1 sequence (whole entry): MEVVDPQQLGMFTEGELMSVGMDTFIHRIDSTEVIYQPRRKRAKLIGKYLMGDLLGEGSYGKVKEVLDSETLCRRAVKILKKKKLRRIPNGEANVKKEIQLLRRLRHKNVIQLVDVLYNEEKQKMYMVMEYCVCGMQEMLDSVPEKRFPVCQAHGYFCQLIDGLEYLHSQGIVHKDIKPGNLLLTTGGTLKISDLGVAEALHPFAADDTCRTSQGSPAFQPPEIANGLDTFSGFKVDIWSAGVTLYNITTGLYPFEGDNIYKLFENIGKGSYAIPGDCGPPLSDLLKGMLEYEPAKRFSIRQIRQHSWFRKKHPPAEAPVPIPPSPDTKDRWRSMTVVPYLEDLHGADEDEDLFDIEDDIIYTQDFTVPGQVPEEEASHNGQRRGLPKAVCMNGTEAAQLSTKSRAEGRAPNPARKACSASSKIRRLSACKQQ
As to conditions: at 1 µM.

The target in assay [7] is T1, Serine/threonine-protein kinase STK11 (Homo sapiens). As to conditions: at 10 µM.
Assay [8] addresses Serine/threonine-protein kinase 10 (Homo sapiens) (UniProt O94804). Conditions: at 1 µM.
Assay [9] has the same target. As to conditions: at 10 µM.
Assay [10] addresses Tyrosine-protein kinase Lck (Homo sapiens) (UniProt P06239). Conditions: at 1 µM.
Assay [11] has the same target. As to conditions: at 10 µM.
Assay [12] has the same target. As to conditions: at 1 µM. This is another data set of the same source.
Assay [13] has the same target. As to conditions: at 10 µM. The source holds these as a separate data set.
The target of assay [14] is Tyrosine-protein kinase Lyn (Homo sapiens) (UniProt P07948). As to conditions: at 1 µM.
Chain of Tyrosine-protein kinase Lyn (Homo sapiens) (P07948 2-512 limits assumed): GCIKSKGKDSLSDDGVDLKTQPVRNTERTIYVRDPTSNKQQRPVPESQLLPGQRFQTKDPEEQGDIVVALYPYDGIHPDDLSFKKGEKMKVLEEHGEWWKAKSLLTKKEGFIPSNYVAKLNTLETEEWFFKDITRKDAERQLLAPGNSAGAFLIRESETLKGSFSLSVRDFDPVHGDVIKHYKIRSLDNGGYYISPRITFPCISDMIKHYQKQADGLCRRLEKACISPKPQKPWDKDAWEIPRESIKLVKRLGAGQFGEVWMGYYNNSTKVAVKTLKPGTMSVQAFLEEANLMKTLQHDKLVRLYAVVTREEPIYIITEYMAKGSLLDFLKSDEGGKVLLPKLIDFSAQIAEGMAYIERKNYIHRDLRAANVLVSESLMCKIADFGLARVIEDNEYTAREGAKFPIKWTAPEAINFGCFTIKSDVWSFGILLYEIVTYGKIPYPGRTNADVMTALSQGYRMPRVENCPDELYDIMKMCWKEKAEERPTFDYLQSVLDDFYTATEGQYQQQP
For assay [15] the target is unchanged. Conditions: at 10 µM.
The target of assay [16] is Mitogen-activated protein kinase 3 (Homo sapiens) (UniProt P27361). As to conditions: at 1 µM.
Chain of Mitogen-activated protein kinase 3 (Homo sapiens) (P27361 whole entry): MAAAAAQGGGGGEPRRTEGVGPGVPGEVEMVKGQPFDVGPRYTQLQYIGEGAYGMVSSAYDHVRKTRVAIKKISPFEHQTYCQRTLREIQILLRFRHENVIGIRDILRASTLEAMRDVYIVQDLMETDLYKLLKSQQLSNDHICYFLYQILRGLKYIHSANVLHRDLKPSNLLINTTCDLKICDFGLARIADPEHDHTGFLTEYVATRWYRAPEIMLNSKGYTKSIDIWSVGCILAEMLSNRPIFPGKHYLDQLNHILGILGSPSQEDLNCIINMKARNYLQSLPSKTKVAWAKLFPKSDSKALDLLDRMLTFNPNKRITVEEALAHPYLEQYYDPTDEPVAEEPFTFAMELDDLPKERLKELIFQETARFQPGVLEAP
The target is the same in assay [17]. As to conditions: at 10 µM.
Assay [18] addresses Mitogen-activated protein kinase 1 (Homo sapiens) (UniProt P28482). Conditions: at 1 µM.
Assay [19] has the same target. As to conditions: at 10 µM.
Assay [20] concerns the target MAP kinase-activated protein kinase 2 (Homo sapiens) (UniProt P49137). Conditions: at 1 µM.

Chain of Serine/threonine-protein kinase 10 (Homo sapiens) (O94804 whole entry, looked up): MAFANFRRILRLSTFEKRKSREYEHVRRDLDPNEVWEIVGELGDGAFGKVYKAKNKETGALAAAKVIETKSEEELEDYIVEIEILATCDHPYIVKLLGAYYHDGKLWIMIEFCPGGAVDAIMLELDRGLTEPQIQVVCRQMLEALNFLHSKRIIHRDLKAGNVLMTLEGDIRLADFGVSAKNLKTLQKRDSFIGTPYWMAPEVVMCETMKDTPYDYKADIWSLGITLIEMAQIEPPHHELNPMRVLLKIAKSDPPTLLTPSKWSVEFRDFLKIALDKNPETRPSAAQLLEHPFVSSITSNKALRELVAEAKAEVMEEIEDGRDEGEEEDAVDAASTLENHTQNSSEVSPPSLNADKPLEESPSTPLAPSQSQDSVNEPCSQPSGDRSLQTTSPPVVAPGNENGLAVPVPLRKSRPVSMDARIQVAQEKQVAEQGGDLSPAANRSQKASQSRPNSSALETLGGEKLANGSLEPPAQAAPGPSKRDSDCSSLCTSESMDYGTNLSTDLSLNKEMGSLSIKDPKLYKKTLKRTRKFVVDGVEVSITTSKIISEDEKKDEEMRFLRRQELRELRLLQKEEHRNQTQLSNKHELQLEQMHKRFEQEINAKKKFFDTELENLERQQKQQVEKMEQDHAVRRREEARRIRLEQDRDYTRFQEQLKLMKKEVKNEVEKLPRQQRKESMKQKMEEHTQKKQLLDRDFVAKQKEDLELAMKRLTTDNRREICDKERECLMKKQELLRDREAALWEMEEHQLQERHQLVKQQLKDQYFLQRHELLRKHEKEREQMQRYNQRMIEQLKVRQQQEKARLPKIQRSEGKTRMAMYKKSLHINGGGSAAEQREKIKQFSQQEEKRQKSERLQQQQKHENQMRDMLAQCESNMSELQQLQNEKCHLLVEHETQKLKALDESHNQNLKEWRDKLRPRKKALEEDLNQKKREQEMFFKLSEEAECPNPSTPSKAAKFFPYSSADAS
Chain of Tyrosine-protein kinase Lck (Homo sapiens) (P06239 2-509 limits assumed): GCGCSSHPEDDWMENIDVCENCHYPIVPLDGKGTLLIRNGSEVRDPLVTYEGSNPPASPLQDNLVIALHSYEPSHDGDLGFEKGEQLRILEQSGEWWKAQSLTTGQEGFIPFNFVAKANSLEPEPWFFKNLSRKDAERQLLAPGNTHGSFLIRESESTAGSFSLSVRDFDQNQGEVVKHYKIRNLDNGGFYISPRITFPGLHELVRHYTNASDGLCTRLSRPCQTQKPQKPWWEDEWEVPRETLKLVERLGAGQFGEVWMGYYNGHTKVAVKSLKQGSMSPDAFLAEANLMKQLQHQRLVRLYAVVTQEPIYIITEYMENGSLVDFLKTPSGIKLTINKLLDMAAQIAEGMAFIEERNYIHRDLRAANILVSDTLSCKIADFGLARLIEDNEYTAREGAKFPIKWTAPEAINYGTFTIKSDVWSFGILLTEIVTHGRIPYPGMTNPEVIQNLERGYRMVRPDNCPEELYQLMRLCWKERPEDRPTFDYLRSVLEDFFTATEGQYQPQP
Chain of Mitogen-activated protein kinase 1 (Homo sapiens) (P28482 whole entry): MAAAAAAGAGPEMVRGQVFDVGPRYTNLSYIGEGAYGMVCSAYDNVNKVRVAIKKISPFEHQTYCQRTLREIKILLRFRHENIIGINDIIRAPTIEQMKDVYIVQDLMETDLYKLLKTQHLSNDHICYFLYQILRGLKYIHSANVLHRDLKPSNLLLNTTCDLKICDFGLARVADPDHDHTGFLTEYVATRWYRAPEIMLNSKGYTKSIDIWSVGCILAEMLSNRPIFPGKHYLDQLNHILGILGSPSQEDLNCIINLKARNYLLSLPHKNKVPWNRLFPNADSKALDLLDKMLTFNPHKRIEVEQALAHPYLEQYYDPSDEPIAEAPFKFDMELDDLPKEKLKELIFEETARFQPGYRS
Chain of MAP kinase-activated protein kinase 2 (Homo sapiens) (P49137 whole entry, looked up): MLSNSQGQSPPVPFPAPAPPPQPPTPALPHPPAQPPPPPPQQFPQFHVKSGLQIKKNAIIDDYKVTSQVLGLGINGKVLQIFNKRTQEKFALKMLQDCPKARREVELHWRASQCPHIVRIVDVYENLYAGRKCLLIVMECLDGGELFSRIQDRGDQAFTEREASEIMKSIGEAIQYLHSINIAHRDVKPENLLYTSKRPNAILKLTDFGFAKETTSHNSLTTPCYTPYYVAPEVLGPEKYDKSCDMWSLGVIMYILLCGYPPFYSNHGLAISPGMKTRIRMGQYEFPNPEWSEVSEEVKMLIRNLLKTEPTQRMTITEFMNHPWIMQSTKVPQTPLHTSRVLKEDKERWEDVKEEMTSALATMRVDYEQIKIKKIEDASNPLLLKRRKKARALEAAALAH
Chain of LIM domain kinase 1 (Homo sapiens) (P53667 whole entry, looked up, the tested form may be a part): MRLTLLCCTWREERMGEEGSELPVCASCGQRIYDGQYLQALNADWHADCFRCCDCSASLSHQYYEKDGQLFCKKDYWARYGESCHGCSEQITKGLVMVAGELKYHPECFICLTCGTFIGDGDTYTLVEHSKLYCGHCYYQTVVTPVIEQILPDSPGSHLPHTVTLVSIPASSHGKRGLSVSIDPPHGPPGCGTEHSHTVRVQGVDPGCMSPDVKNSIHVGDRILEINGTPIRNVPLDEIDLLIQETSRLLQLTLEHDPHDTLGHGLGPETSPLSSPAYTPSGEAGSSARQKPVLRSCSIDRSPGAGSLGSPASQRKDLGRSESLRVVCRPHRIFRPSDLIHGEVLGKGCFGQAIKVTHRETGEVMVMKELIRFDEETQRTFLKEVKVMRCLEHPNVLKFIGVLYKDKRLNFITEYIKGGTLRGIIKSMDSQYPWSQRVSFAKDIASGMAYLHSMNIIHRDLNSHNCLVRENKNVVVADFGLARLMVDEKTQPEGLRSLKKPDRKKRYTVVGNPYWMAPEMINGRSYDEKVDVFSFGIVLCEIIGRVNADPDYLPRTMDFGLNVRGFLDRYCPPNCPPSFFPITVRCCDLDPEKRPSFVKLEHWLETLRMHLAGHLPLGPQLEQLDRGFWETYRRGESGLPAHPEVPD
Chain of Mitogen-activated protein kinase 10 (Homo sapiens) (P53779 whole entry): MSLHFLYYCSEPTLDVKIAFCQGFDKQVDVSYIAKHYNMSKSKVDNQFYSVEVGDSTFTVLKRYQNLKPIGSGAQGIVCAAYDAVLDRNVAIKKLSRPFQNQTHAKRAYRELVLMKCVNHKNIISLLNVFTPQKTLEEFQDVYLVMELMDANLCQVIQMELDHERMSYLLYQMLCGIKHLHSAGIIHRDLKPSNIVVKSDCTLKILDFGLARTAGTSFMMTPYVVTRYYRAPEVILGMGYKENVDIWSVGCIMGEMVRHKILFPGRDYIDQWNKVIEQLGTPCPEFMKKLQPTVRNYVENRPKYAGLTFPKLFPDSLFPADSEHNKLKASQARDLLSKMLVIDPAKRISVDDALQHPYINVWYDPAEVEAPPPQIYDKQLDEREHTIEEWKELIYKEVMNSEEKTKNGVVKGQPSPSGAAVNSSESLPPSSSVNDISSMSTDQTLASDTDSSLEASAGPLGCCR

As to `COc1ccc(OC)c2c(=S)c3ccccc3[nH]c12`, the residual activity in assay [1] came out at 65%; in assay [2], 88%; in assay [3], 97%; in assay [4], 93%; in assay [5], 88%; in [6], 97%. Also, the residual activity in assay [7] was 95%; in assay [8], 94%; in assay [9], 89%; in assay [10], 101%; in assay [11] it was 101%; in assay [12], 103%. Besides, the residual activity in [13] came to 92%; in assay [14] it was 80%; in assay [15] it was 84%; in assay [16], 97%; in assay [17], 112%; in [18] it was 111%. Further, the residual activity in [19] came out at 101%; in assay [20] it was 102%.
`Oc1ccc(-c2nc(-c3ccc(F)cc3)c(-c3ccncc3)[nH]2)cc1`: the residual activity was -2% in assay [1]; 98% in assay [2]; 49% in assay [3]; 101% in assay [4]; 69% in assay [5]; 108% in assay [6]. Also, the residual activity worked out at 99% in assay [7]; 92% in assay [8]; 59% in assay [9]; 61% in assay [10]; 45% in [11]; 80% in assay [12]. Further, the residual activity in [13] stood at 26%; in assay [14], 66%; in assay [15], 11%; in assay [16], 123%; in [17], 93%; in [18], 113%. Further, the residual activity came out at 98% in assay [19] and 87% in assay [20].
Take `CCOc1cc2ncnc(Nc3cccc(Br)c3)c2cc1OCC`: the residual activity in [1] was found to be 11%; in assay [2], 54%; in assay [3], 13%; in assay [4], 107%; in assay [5], 49%; in assay [6], 98%. Moreover, the residual activity in assay [7] was 94%; in assay [8], 23%; in [9], 10%; in [10] it was 39%; in assay [11], 4%; in assay [12], 26%. Also, the residual activity is 8% in [13]; 3% in [14]; 1% in assay [15]; 90% in [16]; 55% in assay [17]; 106% in assay [18]. Moreover, the results for the residual activity in assay [19] and in [20] were 77% and 73%, respectively.
As for `O=C1NC(=O)c2c1c1c3ccccc3[nH]c1c1[nH]c3cc(Br)ccc3c21`, the residual activity in assay [1] was 67%; in assay [2], 70%; in assay [3], 58%; in assay [4] it was 99%; in assay [5], 76%; in assay [6] it was 96%. The residual activity in assay [7] was 100%; in assay [8], 98%; in [9], 95%; in assay [10], 79%; in assay [11], 62%; in [12], 95%. The residual activity in assay [13] came to 95%; in assay [14], 72%; in assay [15] it was 69%; in assay [16], 103%; in assay [17], 104%; in assay [18] it was 111%. The residual activity in assay [19] was determined as 99%; in assay [20], 98%.
Turning to `O=c1c2ccccc2[nH]c(=S)n1CCN1CCC(=C(c2ccc(F)cc2)c2ccc(F)cc2)CC1`, the residual activity in assay [1] is 54%; in assay [2] it was 103%; in [3] it was 90%; in assay [4] it was 119%; in assay [5], 93%; in [6], 123%. Moreover, the residual activity in assay [7] is 128%; in assay [8], 107%; in assay [9], 97%; in assay [10], 144%; in assay [11] it was 107%; in assay [12], 83%. The residual activity in assay [13] worked out at 65%; in [14] it was 83%; in [15], 46%; in assay [16], 88%; in [17] it was 61%; in assay [18], 103%. For the same compound, the residual activity in [19] came to 80%; in [20], 97%.
Take `CN(C)c1ccc(/C=C2\C(=O)Nc3ccccc32)cc1`: the residual activity in assay [1] is 106%; in [2] it was 4%; in assay [3] it was 3%; in assay [4] it was 108%; in assay [5] it was 89%; in assay [6], 94%. Besides, the residual activity in assay [7] was 102%; in assay [8] it was 100%; in assay [9], 77%; in [10] it was 129%; in assay [11] it was 55%; in [12], 83%. Besides, the residual activity in [13] was determined as 71%; in assay [14], 86%; in assay [15], 63%; in assay [16], 91%; in assay [17], 69%; in [18] it was 107%. Further, the residual activity in assay [19] was 100%; in assay [20], 121%.
With `O=Nc1c(-c2c(O)[nH]c3ccccc23)[nH]c2ccccc12`, the residual activity in assay [1] is -2%; in assay [2], 4%; in [3], 1%; in assay [4], 61%; in [5], 21%; in assay [6], 83%. Besides, the residual activity in [7] is 44%; in assay [8] it was 66%; in assay [9], 71%; in [10], 13%; in assay [11], 6%; in [12], 22%. Further, the residual activity in assay [13] is 17%; in assay [14], 8%; in assay [15], 2%; in assay [16], 114%; in assay [17], 101%; in assay [18], 104%. In addition, the results for the residual activity in assay [19] and in [20] were 103% and 101%, respectively.
Consider `Cn1cnc2cc3c(Nc4cccc(Br)c4)ncnc3cc21`, for which the residual activity is 9% in assay [1]; 49% in assay [2]; 19% in assay [3]; 105% in assay [4]; 57% in assay [5]; 101% in [6]. In addition, the residual activity in assay [7] came to 99%; in assay [8] it was 31%; in [9], 10%; in [10], 42%; in [11], 24%; in assay [12], 41%. The residual activity in [13] came to 34%; in assay [14], 8%; in [15] it was 2%; in assay [16], 103%; in [17] it was 85%; in assay [18], 107%. Besides, the residual activity was determined as 95% in assay [19] and 108% in assay [20].
On to `Cc1cc2ncc(-c3ccccc3)nc2cc1C`, for which the residual activity is 70% in assay [1]; 92% in assay [2]; 79% in assay [3]; 109% in assay [4]; 93% in assay [5]; 108% in assay [6]. In addition, the residual activity in assay [7] worked out at 99%; in assay [8] it was 89%; in assay [9], 93%; in assay [11] it was 97%; in [12] it was 91%; in [13], 101%. For the same compound, the residual activity in [14] stood at 74%; in [15] it was 75%; in [16], 87%; in [17] it was 86%; in assay [18] it was 100%; in [19], 100%.
Turning to `N#Cc1cnc2cnc(NCc3cccnc3)cc2c1Nc1ccc(F)c(Cl)c1`, the residual activity in [1] is 80%; in assay [3], 76%; in [4], 42%; in assay [5], 27%; in assay [8], 96%; in assay [9], 93%. For the same compound, the residual activity came to 68% in [10]; 20% in assay [11]; 14% in assay [12]; 7% in assay [13]; 1% in assay [15]; 75% in assay [17]. The residual activity in assay [20] was 51%.
`Oc1ccc(Nc2nc(-c3ccc(Cl)cc3)cs2)cc1`: the residual activity in [1] turned out to be 115%; in assay [2] it was 104%; in [3], 92%; in assay [4] it was 102%; in assay [5] it was 102%; in assay [6] it was 108%. The residual activity stood at 109% in assay [8]; 107% in [9]; 93% in assay [10]; 103% in assay [11]; 98% in [12]; 79% in assay [13]. The residual activity in [14] stood at 84%; in assay [15], 56%; in [16], 96%; in assay [17], 81%; in assay [18], 114%; in [19], 107%. In assay [20], the residual activity turned out to be 108%.
With `Cn1nc2c3c(cccc31)C(=O)c1ccccc1-2`, the residual activity in assay [1] was determined as 9%; in assay [2], 84%; in assay [3], 45%; in assay [4], 86%; in assay [5] it was 80%; in [6], 102%. Besides, the residual activity in assay [7] was found to be 84%; in [8], 73%; in assay [9], 68%; in [11], 93%; in [12], 106%; in assay [13] it was 86%. In addition, the residual activity in [14] is 89%; in assay [15], 50%; in [16], 83%; in [17], 96%; in [19], 97%; in assay [20] it was 77%.
Regarding `CO[C@H]1C[C@@H]2CC[C@@H](C)[C@@](O)(O2)C(=O)C(=O)N2CCCC[C@H]2C(=O)O[C@H]([C@H](C)C[C@@H]2CC[C@@H](O)[C@H](OC)C2)CC(=O)[C@H](C)/C=C(\C)[C@@H](O)[C@@H](OC)C(=O)[C@H](C)C[C@H](C)/C=C/C=C/C=C/1C`, the residual activity in [1] turned out to be 153%; in assay [2], 100%; in assay [3], 96%; in assay [4] it was 102%; in [5] it was 91%; in [6], 101%. The residual activity in assay [7] came out at 99%; in [8] it was 85%; in assay [9], 90%; in [10] it was 121%; in [11], 80%; in [12], 102%. In addition, the residual activity in [13] stood at 124%; in [14] it was 86%; in assay [15], 131%; in [16], 83%; in assay [17], 116%; in assay [18], 102%. The residual activity in assay [19] came to 101%; in assay [20] it was 86%.
As for `CC(=O)c1ccc(N2CCOCC2)cc1O`, the residual activity in assay [1] came to 85%; in assay [2], 106%; in assay [3], 91%; in assay [4] it was 104%; in assay [5], 83%; in assay [6], 97%. Besides, the residual activity in assay [8] was found to be 102%; in [9], 90%; in assay [14], 105%; in [15], 98%; in assay [16] it was 91%; in [17] it was 89%. Also, in assay [20], the residual activity was 100%.
